# PubChem BioAssay (NCI)
# Compounds without any hit were thinned out: in the full panel of roughly 79,000, 15% have a hit. A number with no mark means an inactive call. Calls of active or inactive are those of the source. No stated cut-off is given here; in the data, active means growth inhibition above about 70%; inactive means the rest.
# Experiments:
# [1] = NCI Yeast Anticancer Drug Screen. Data for the mec2-1 strain (AID 157); conditions: S. cerevisiae mec2-1 strain, hits give high values
# How it was run: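 Mutant yeast (mec2-1) grown with compound; growth inhibition relative to vehicle control reported.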
# [2] = NCI Yeast Anticancer Drug Screen. Data for the rad14 strain (AID 159);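 further: 0% = growth of vehicle-treated control cultures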; conditions: S. cerevisiae rad14 strain growth inhibition, hits give high values
# How it was run: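 Here, inhibition of yeast growth was measured after compound exposure, using a strain with a genetic defect in DNA damage repair and vehicle-treated cultures as the reference.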
# [3] = NCI Yeast Anticancer Drug Screen. Data for the sgs1 mgt1 strain (AID 161);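 further: 0% = growth of cultures given vehicle only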; conditions: S. cerevisiae sgs1 mgt1 strain, hits give high values
# How it was run: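 Growth of a repair-deficient yeast mutant was monitored after compound treatment and expressed as inhibition relative to vehicle-treated cultures.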
# [4] = NCI Yeast Anticancer Drug Screen. Data for the cln2 rad14 strain (AID 165);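 further: 0% = growth equal to vehicle treated cultures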; conditions: S. cerevisiae cln2 rad14 strain, hits give high values
# How it was run: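 Readout is yeast growth inhibition versus vehicle-treated controls, using a strain with cln2 and rad14 alterations exposed to compound.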
# [5] = NCI Yeast Anticancer Drug Screen. Data for the bub3 strain (AID 167); conditions: S. cerevisiae bub3 mutant strain, hits give high values
# How it was run: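 Whole-cell yeast assay. The mutant strain was incubated with compounds, and growth inhibition was determined by comparison with vehicle-treated cells.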
# [6] = NCI Yeast Anticancer Drug Screen. Data for the wt2 strain (AID 169);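 further: 0% = growth of vehicle-treated yeast cultures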; conditions: S. cerevisiae wt2 strain growth inhibition, hits give high values
# How it was run: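 Against vehicle-treated controls, the growth of yeast exposed to each compound was compared, and the inhibition was recorded.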
# [7] = NCI Yeast Anticancer Drug Screen. Data for the mlh1 strain (AID 171);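 further: 0% = growth of vehicle-treated control cultures of the same strain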; conditions: S. cerevisiae mlh1 strain growth inhibition, hits give high values
# How it was run: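 Measured: yeast growth. Reference: vehicle-treated controls. Organism: strain with a defined alteration affecting DNA damage repair or cell cycle control, treated with compound.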
# [8] = NCI Yeast Anticancer Drug Screen. Data for the sgs1 strain (AID 173);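 further: 0% = growth of vehicle-only control cultures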; conditions: S. cerevisiae sgs1 mutant, hits give high values
# How it was run: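 Each compound was added to cultures of the altered yeast strain. Growth was recorded, and inhibition was derived by comparison with vehicle controls.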
# [9] = NCI Yeast Anticancer Drug Screen. Data for the mlh1 rad18 strain (AID 175); conditions: S. cerevisiae mlh1 rad18 strain growth inhibition, hits give high values
# How it was run: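 Genetically defined yeast (DNA repair-deficient) exposed to compounds; growth inhibition determined relative to vehicle.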
# [10] = NCI Yeast Anticancer Drug Screen. Data for the rad18 strain (AID 177); conditions: S. cerevisiae rad18 mutant growth inhibition, hits give high values
# How it was run: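 Vehicle-treated cultures served as the baseline for scoring compound-induced growth inhibition in DNA-repair-mutant yeast.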
# [11] = NCI Yeast Anticancer Drug Screen. Data for the rad52 strain (AID 147);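 further: 0% = growth of vehicle-treated control cultures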; conditions: S. cerevisiae rad52 mutant growth inhibition, hits give high values
# How it was run: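 The repair-mutant yeast strain was incubated with compounds, then growth was read and inhibition derived relative to vehicle.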
# [12] = NCI Yeast Anticancer Drug Screen. Data for the wt1 strain (AID 149);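 further: 0% = growth of vehicle-treated wt1 cultures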; conditions: S. cerevisiae wt1 strain (SPY 50644) growth inhibition, hits give high values
# How it was run: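 Measured: growth of wt1 yeast under compound versus vehicle treatment, reported as inhibition.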
# [13] = NCI Yeast Anticancer Drug Screen. Data for the rad50EPP+ strain (AID 151);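 further: 0% = growth of vehicle-treated control cultures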; conditions: S. cerevisiae rad50 mutant strain, hits give high values
# How it was run: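 Vehicle-normalised growth inhibition; rad50EPP+ yeast strain, altered in DNA damage repair, compound-treated.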
# [14] = NCI Yeast Anticancer Drug Screen. Data for the mgt1 strain (AID 153); conditions: S. cerevisiae mgt1 mutant growth inhibition, hits give high values
# How it was run: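 Vehicle-normalized growth inhibition is determined in mgt1 yeast, a strain selected for a defined alteration in DNA repair or cell cycle control.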
# [15] = NCI Yeast Anticancer Drug Screen. Data for the rad50 strain (AID 155);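 further: 0% = growth of vehicle-only cultures of the same strain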; conditions: S. cerevisiae rad50 strain growth inhibition, hits give high values
# How it was run: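 Growth of the mutant yeast was measured after compound exposure and referenced to vehicle-treated cultures.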
# [16] = NCI Yeast Anticancer Drug Screen. Data for the CLN2oe strain (AID 163);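 further: 0% = growth of vehicle-only control cultures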; conditions: S. cerevisiae CLN2oe strain, hits give high values
# How it was run: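 Compounds are applied to yeast harbouring a defined cell-cycle control change; reduced growth compared with vehicle-treated controls gives the value.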
# [17] = at 5.0 µM (retest, dose inferred, filed as 0.5)
# [18] = at 50.0 µM (retest, dose inferred, filed as 5.0)
compound,measurement,setting,value
CC[PH+](CC)CC.CC[PH+](CC)CC.[Au],growth inhibition,[1]; [17],52%
same,growth inhibition,[1]; at 11.0 µM,55%
same,growth inhibition,[1]; at 33.0 µM,90% (active)
same,growth inhibition,[1]; [18],99% (active)
same,growth inhibition,[1]; at 50.0 µM,94.2% (active)
same,growth inhibition,[1]; at 100.0 µM,98% (active)
same,growth inhibition,[2]; at 1.2 µM,15%
same,growth inhibition,[2]; at 3.7 µM,30%
same,growth inhibition,[2]; at 11.0 µM,34%
same,growth inhibition,[2]; at 33.0 µM,86% (active)
same,growth inhibition,[2]; at 100.0 µM,99% (active)
same,growth inhibition,[3]; [17],-11%
same,growth inhibition,[3]; [18],94% (active)
same,growth inhibition,[3]; at 50.0 µM,89.4% (active)
same,growth inhibition,[4]; [17],27%
same,growth inhibition,[4]; [18],93% (active)
same,growth inhibition,[4]; at 50.0 µM,89.2% (active)
same,growth inhibition,[5]; at 1.2 µM,8%
same,growth inhibition,[5]; at 3.7 µM,16%
same,growth inhibition,[5]; [17],-25%
same,growth inhibition,[5]; at 11.0 µM,21%
same,growth inhibition,[5]; at 33.0 µM,79% (active)
same,growth inhibition,[5]; [18],97% (active)
same,growth inhibition,[5]; at 50.0 µM,89.3% (active)
same,growth inhibition,[5]; at 100.0 µM,98% (active)
same,growth inhibition,[6]; at 1.2 µM,-13%
same,growth inhibition,[6]; at 3.7 µM,-9%
same,growth inhibition,[6]; at 11.0 µM,21%
same,growth inhibition,[6]; at 33.0 µM,98% (active)
same,growth inhibition,[6]; at 100.0 µM,99% (active)
same,growth inhibition,[7]; at 1.2 µM,30%
same,growth inhibition,[7]; at 3.7 µM,49%
same,growth inhibition,[7]; at 11.0 µM,41%
same,growth inhibition,[7]; at 33.0 µM,54%
same,growth inhibition,[7]; at 100.0 µM,99% (active)
same,growth inhibition,[8]; at 1.2 µM,28%
same,growth inhibition,[8]; at 3.7 µM,39%
same,growth inhibition,[8]; at 11.0 µM,41%
same,growth inhibition,[8]; at 33.0 µM,90% (active)
same,growth inhibition,[8]; at 100.0 µM,99% (active)
same,growth inhibition,[9]; [17],34%
same,growth inhibition,[9]; [18],98% (active)
same,growth inhibition,[9]; at 50.0 µM,89% (active)
same,growth inhibition,[10]; at 1.2 µM,12%
same,growth inhibition,[10]; at 3.7 µM,16%
same,growth inhibition,[10]; at 11.0 µM,32%
same,growth inhibition,[10]; at 33.0 µM,92% (active)
same,growth inhibition,[10]; at 100.0 µM,98% (active)
O=[N+]([O-])c1cc([As](Br)c2ccc(O)c([N+](=O)[O-])c2)ccc1O,growth inhibition,[11]; at 1.2 µM,15%
same,growth inhibition,[11]; at 3.7 µM,57%
same,growth inhibition,[11]; at 11.0 µM,99% (active)
same,growth inhibition,[11]; at 33.0 µM,99% (active)
same,growth inhibition,[11]; at 100.0 µM,98% (active)
same,growth inhibition,[12]; at 1.2 µM,10%
same,growth inhibition,[12]; at 3.7 µM,70% (active)
same,growth inhibition,[12]; at 11.0 µM,99% (active)
same,growth inhibition,[12]; at 33.0 µM,98% (active)
same,growth inhibition,[12]; at 100.0 µM,98% (active)
same,growth inhibition,[13]; at 1.2 µM,0%
same,growth inhibition,[13]; at 3.7 µM,3%
same,growth inhibition,[13]; at 11.0 µM,26%
same,growth inhibition,[13]; at 33.0 µM,74% (active)
same,growth inhibition,[13]; at 100.0 µM,99% (active)
same,growth inhibition,[14]; at 1.2 µM,28%
same,growth inhibition,[14]; at 3.7 µM,88% (active)
same,growth inhibition,[14]; at 11.0 µM,100% (active)
same,growth inhibition,[14]; at 33.0 µM,99% (active)
same,growth inhibition,[14]; at 100.0 µM,99% (active)
same,growth inhibition,[15]; at 1.2 µM,28%
same,growth inhibition,[15]; at 3.7 µM,89% (active)
same,growth inhibition,[15]; [17],99% (active)
same,growth inhibition,[15]; at 11.0 µM,99% (active)
same,growth inhibition,[15]; at 33.0 µM,99% (active)
same,growth inhibition,[15]; [18],99% (active)
same,growth inhibition,[15]; at 50.0 µM,99.5% (active)
same,growth inhibition,[15]; at 100.0 µM,98% (active)
same,growth inhibition,[1]; at 1.2 µM,60%
same,growth inhibition,[1]; at 3.7 µM,93% (active)
same,growth inhibition,[1]; [17],99% (active)
same,growth inhibition,[1]; at 11.0 µM,99% (active)
same,growth inhibition,[1]; at 33.0 µM,100% (active)
same,growth inhibition,[1]; [18],99% (active)
same,growth inhibition,[1]; at 50.0 µM,99.8% (active)
same,growth inhibition,[1]; at 100.0 µM,100% (active)
same,growth inhibition,[2]; at 1.2 µM,31%
same,growth inhibition,[2]; at 3.7 µM,69%
same,growth inhibition,[2]; at 11.0 µM,100% (active)
same,growth inhibition,[2]; at 33.0 µM,100% (active)
same,growth inhibition,[2]; at 100.0 µM,99% (active)
same,growth inhibition,[16]; at 1.2 µM,16%
same,growth inhibition,[16]; at 3.7 µM,22%
same,growth inhibition,[16]; at 11.0 µM,93% (active)
same,growth inhibition,[16]; at 33.0 µM,98% (active)
same,growth inhibition,[16]; at 100.0 µM,98% (active)
same,growth inhibition,[4]; [17],98% (active)
same,growth inhibition,[4]; [18],99% (active)
same,growth inhibition,[4]; at 50.0 µM,99.5% (active)
same,growth inhibition,[5]; at 1.2 µM,97% (active)
same,growth inhibition,[5]; at 3.7 µM,98% (active)
same,growth inhibition,[5]; [17],93% (active)
same,growth inhibition,[5]; at 11.0 µM,97% (active)
same,growth inhibition,[5]; at 33.0 µM,98% (active)
same,growth inhibition,[5]; [18],99% (active)
same,growth inhibition,[5]; at 50.0 µM,99.5% (active)
same,growth inhibition,[5]; at 100.0 µM,99% (active)
same,growth inhibition,[6]; at 1.2 µM,12%
same,growth inhibition,[6]; at 3.7 µM,94% (active)
same,growth inhibition,[6]; at 11.0 µM,99% (active)
same,growth inhibition,[6]; at 33.0 µM,99% (active)
same,growth inhibition,[6]; at 100.0 µM,99% (active)
same,growth inhibition,[7]; at 1.2 µM,31%
same,growth inhibition,[7]; at 3.7 µM,75% (active)
same,growth inhibition,[7]; at 11.0 µM,99% (active)
same,growth inhibition,[7]; at 33.0 µM,100% (active)
same,growth inhibition,[7]; at 100.0 µM,100% (active)
same,growth inhibition,[8]; at 1.2 µM,33%
same,growth inhibition,[8]; at 3.7 µM,90% (active)
same,growth inhibition,[8]; at 11.0 µM,99% (active)
same,growth inhibition,[8]; at 33.0 µM,99% (active)
same,growth inhibition,[8]; at 100.0 µM,99% (active)
same,growth inhibition,[9]; [17],99% (active)
same,growth inhibition,[9]; [18],99% (active)
same,growth inhibition,[9]; at 50.0 µM,99.8% (active)
same,growth inhibition,[10]; at 1.2 µM,26%
same,growth inhibition,[10]; at 3.7 µM,85% (active)
same,growth inhibition,[10]; at 11.0 µM,99% (active)
same,growth inhibition,[10]; at 33.0 µM,99% (active)
same,growth inhibition,[10]; at 100.0 µM,98% (active)
